Source: PubChem BioAssay (several laboratories)
Sampled rows, rich in hits. Any-hit rate of the full collection: about 2.1%.
HNF4A DNA FP: change in binding of human HNF4 alpha to DNA | P41235 | HNF4a-FITC DNA binding, fluorescence polarization, 1 h | activity change, % at 10 µM | hit rate 0.3% among 360,000; in the data active = activity change above about 30%, passing the limit was not always enough
Target sequence (P41235 whole entry, looked up): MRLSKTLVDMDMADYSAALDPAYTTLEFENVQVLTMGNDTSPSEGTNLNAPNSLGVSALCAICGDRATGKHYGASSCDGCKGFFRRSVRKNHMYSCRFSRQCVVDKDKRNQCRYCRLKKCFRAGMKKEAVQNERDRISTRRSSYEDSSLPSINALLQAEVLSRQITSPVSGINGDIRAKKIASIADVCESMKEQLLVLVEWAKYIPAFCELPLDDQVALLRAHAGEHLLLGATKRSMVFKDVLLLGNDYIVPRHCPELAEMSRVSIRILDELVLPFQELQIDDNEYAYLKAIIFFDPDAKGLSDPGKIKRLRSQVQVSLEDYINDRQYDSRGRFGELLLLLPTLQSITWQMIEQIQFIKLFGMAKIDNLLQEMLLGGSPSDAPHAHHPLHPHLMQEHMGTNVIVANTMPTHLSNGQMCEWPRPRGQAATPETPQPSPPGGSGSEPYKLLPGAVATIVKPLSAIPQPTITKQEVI
TPT1 inhibitor: blocks Candida albicans tRNA 2'-phosphotransferase; hit rate 0.81% among 300,000; inhibition, % at 5 µM; recombinant caTPT1, FP RNA substrate dephosphorylation; AID 1962;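 active = inhibition above the mean of all tested compounds plus 3 SD, set per screening campaign, cut at about 24% in these data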;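 also: plate controls were DMSO alone for no effect and ferristatin control at 100 nM for full effect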
Myeloid diff 2: promotes myeloid progenitor differentiation; ER-HoxA9 myeloid progenitors, lysozyme-GFP differentiation, flow cytometry; calls only at 10 µM; hit rate 1% among 360,000; AID 624256;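 active = normalized GFP-positive differentiation at or above the plate's own cutoff, the solvent-only control mean plus 3 SD; inconclusive = no clear call, values can overlap the other calls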;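 also: cells exposed to compound for four days before flow analysis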
Rpn11 block: blocks the human proteasome subunit Rpn11. inhibition, % at 20 µM. O00487. AID 588493. hit rate 0.59% among 360,000. human 26S proteasome, Ub4-pepOG fluorescence polarization; 20S core pre-blocked with epoxomicin;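 active = inhibition at 20 µM, scaled to each plate's controls, above about 33%, limit read from the data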
TPT1 inh confirm: confirmation of Candida albicans TPT1 inhibitors; shares compounds with TPT1 inhibitor; hit rate 74% among 2,400; inhibition, % at 5 µM; recombinant caTPT1, fluorescence polarization, RNase T1 coupled;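 active = inhibition above the primary screen limit, the mean inhibition of all tested compounds plus 3 SD, cut at about 25% in these data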
RNase T1 counter: counter-screen for TPT1 inhibitors: inhibitors of Aspergillus oryzae RNase T1. hit rate 83% among 2,400. inhibition, % at 5 µM. RNase T1 cleavage, fluorescence polarization, 1536-well. shares compounds with TPT1 inhibitor;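 active = inhibition above the solvent-only control well mean plus 3 SD, limit set per screening run, cut at about 23% in these data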;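 also: plate controls were DMSO wells with enzyme for no effect and wells without RNase T1 for full effect; inhibitors block cleavage so intact labeled substrate keeps polarization high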
Target sequence (P00651 whole entry, looked up): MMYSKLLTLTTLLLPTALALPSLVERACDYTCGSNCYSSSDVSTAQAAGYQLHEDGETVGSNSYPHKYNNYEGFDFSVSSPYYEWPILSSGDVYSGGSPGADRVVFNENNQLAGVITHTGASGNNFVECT
Rpn11 inh conf: Rpn11 inhibition confirmation, single concentration | inhibition, % at 20 µM | shares compounds with Rpn11 block | hit rate 29% among 1,900 | purified human 26S proteasome, Ub4-pepOG fluorescence polarization; proteasome pretreated with epoxomicin
MMP-2 inh: counter-screen for RPN11 inhibitors: inhibition of human MMP-2; shares compounds with Rpn11 block; recombinant MMP-2, FRET peptide cleavage fluorescence; inhibition, % at 20 µM; hit rate 4% among 1,900;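 also: human MMP-2 activated beforehand with APMA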
Thrombin FP: thrombin (bovine) inhibition counter-screen; hit rate 13% among 1,900; bovine thrombin cleavage of Ub4-pepOG, fluorescence polarization; inhibition, % at 20 µM; AID 602333; shares compounds with Rpn11 block;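 active = mean inhibition at least 40% at 20 µM, or signal 3 deviations below plate average, so some actives read negative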;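 also: plate controls were thrombin with DMSO for no effect and buffer wells lacking thrombin for full effect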
Myeloid diff CP1: compounds promoting myeloid differentiation; shares compounds with Myeloid diff 2; ER-HoxA9 myeloid progenitors, GFP/Mac1 double-positive flow; calls only; hit rate 2% among 2,300; AID 651706;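 active = share of green or green-and-red cells above 9 and 9% in run 1 or 4 and 3% in run 2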
GFP autofluor: counter-screen for myeloid differentiation promoters: compound fluorescence; shares compounds with Myeloid diff 2; hit rate 7.4% among 2,300; ER-HoxA9 myeloid progenitors, no estrogen, GFP autofluorescence flow cytometry; vehicle wells 0%, positive control 100%; AID 651707; fluorescence response, % (test concentration not listed);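 active = over 5% cells positive for green fluorescent reporter, or over 2% positive for both it and APC stain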;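 also: range taken on the double positive population between DMSO and positive control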
* = called active by the depositor; i = inactive; u = inconclusive; x = no result given; + = active, no number. Rule as the data show it, unless noted: active = inhibition above about 40%; inactive = the rest.

SMILES | HNF4A DNA FP | TPT1 inhibitor | Myeloid diff 2 | Rpn11 block | TPT1 inh confirm | RNase T1 counter | Rpn11 inh conf | MMP-2 inh | Thrombin FP | others
O=C(NCCc1nccs1)C1CCC(=O)N(CCc2ccc(Cl)cc2)C1 (stereo not given) | -2 | -1 | i | 5 | x | x | x | x | x
C[C@H]1CN([C@@H](C)CO)C(=O)CCCn2nncc2CO[C@H]1CN(C)S(=O)(=O)c1ccc2c(c1)OCCCO2 | -1 | x | i | -2 | x | x | x | x | x | Myeloid diff CP1=i;GFP autofluor=0
O=C1CCCC/C=C\C[C@H](CC(=O)N(CCO)Cc2ccccc2)C(=O)N2CCC[C@@H]2CO1 | 2 | x | i | -1 | x | x | x | x | x
CCc1nnc(NC(=O)c2sc3nc4cc(C)ccc4cc3c2N)s1 | 32 | 27* | i | 71* | 28* | 41* | 26 | -9 | -70
c1cc(Nc2cccc3nccnc23)c2nccnc2c1 | 7 | 25* | i | 34* | 25* | 35* | 31 | -43 | 26
Cc1cccc(NC(=O)c2nc[nH]c2C(=O)NCCCCNC(=O)c2[nH]cnc2C(=O)Nc2cccc(C)c2)c1 | 1 | x | i | -3 | x | x | x | x | x
Cc1ccccc1NC(=S)NCCSc1ccc(Cl)cc1 | 2 | 0 | i | 5 | x | x | x | x | x
CCCCn1nc2cc(C(=O)NCCc3cccs3)ccc2c1OCC | 1 | -1 | i | -5 | x | x | x | x | x
CCCCCCN1C=CC=C/C1=C/C=C(C#N)C#N | 22 | 62* | i | 46* | 80* | 89* | 37 | 15 | 52*
CCOC(=O)c1c(C)[nH]c(C(=O)N/N=C\c2ccccc2Cl)c1C | 0 | 0 | i | -5 | x | x | x | x | x | Myeloid diff CP1=i;GFP autofluor=0
CNC(=O)c1sc(N2N=C3/C(=C/c4ccccc4)CCCC3C2c2ccccc2)nc1C (stereo not given) | 18 | 28* | i | 44* | 44* | 53* | 22 | 8 | 0
O=C(Nc1ccc2c(c1)OCO2)O[C@@H]1C[C@H]2CCC(=O)N3CC[C@@H](C1)[C@@H]23 | 3 | -3 | i | -8 | x | x | x | x | x
O=C(NN1C(=O)/C(=C\c2ccc(O)c([N+](=O)[O-])c2)SC1=S)c1ccccc1Cl | 28 | 49* | i | 52* | 53* | 63* | 70* | 11 | 53*
CCCCN1CC(=O)N2[C@H]3c4ccccc4OC[C@@H]3[C@H](C(=O)OCC)[C@]2(C)C1=O | -2 | x | i | -4 | x | x | x | x | x
Cc1ccc2c(c1)CCCN2C(=O)c1ccc2c(c1)OCO2 | 4 | -1 | i | 0 | x | x | x | x | x | Myeloid diff CP1=i;GFP autofluor=0
Cc1cc(N=Nc2ccccc2C(=O)O)c(C)c(C)c1O | 32* | 41* | i | 92* | 42* | 60* | 69* | -1 | 48*
Cc1cc2nc(/C(C#N)=C\c3ccc(-c4ccccc4C(=O)O)o3)[nH]c2cc1C | 148 | 138* | i | x | 145* | 136* | x | x | x | Myeloid diff CP1=i;GFP autofluor=3
CCOc1cc(/C=C2\SC(=S)N(Nc3ccccc3)C2=O)ccc1O | 32 | 34* | i | 82* | 37* | 50* | 72* | 24 | 79*
CN(C)CCCn1c(N)c(C#N)c2nc3ccccc3nc21 | 91 | 26* | i | x | 30* | 43* | x | x | x | Myeloid diff CP1=i;GFP autofluor=0
CCOc1ccc(NS(=O)(=O)c2ccc(NC(=S)NC(=O)CC(C)C)cc2)cc1 | 3 | -4 | i | 18 | x | x | x | x | x | Myeloid diff CP1=i;GFP autofluor=2
COc1ccc(N2CCN(C(=O)c3ccc(C)c(Cl)c3)CC2)cc1 | -2 | -2 | i | 7 | x | x | x | x | x | Myeloid diff CP1=i;GFP autofluor=0
Cc1ccc2nc(/C(C#N)=C\c3ccc(N4CCOCC4)o3)[nH]c2c1 | 136 | 139* | + | x | 149* | 136* | x | x | x | Myeloid diff CP1=i;GFP autofluor=29*
C(=C\c1ccco1)/C1=NN(c2ccccc2)C(c2ccco2)C1 (stereo not given) | 33 | 53* | + | 72* | 38* | 47* | 70* | 7 | 55* | Myeloid diff CP1=i;GFP autofluor=2
Cc1c(C(=O)O)cccc1-n1c(C)cc(/C=N/Nc2ccc([N+](=O)[O-])cn2)c1C | 6 | 28* | i | 56* | 47* | 57* | 23 | -51 | -3
Cc1cc(/C=C2\SC(=S)N(C)C2=O)c(C)n1-c1cccc(O)c1 | 72* | 78* | + | x | 114* | 117* | x | x | x | Myeloid diff CP1=i;GFP autofluor=5
SMILES | HNF4A DNA FP | TPT1 inhibitor | Myeloid diff 2 | Rpn11 block | TPT1 inh confirm | RNase T1 counter | Rpn11 inh conf | MMP-2 inh | Thrombin FP | others
C#CCOCCOCCOCCNc1nc(N2CCN(C(=O)[C@H](CCCCN)n3cc([C@@H](N)C(C)CC)nn3)CC2)nc(N2CCN(C(=O)[C@H](CCCCN)n3cc([C@@H](N)CO)nn3)CC2)n1 (stereo not given in full) | x | 0 | x | x | x | x | x | x | x
COCCN=c1scc(-c2cc(OC)c(OC)c(OC)c2)n1/N=C/c1c(C)[nH]c2ccccc12 | 31 | 44* | i | 112* | 60* | 71* | 56* | 23 | 27
Cc1c(O)ccc(/C(Cc2ccc3ccccc3n2)=N\N)c1O | 12 | 29* | + | 48* | 36* | 47* | -4 | -5 | -16
CCOC(=O)N1CCN(C(=O)c2ccc(OC(C)=O)cc2)CC1 | 1 | -2 | i | -4 | x | x | x | x | x
Cc1ccsc1C(=O)N1CCCC(CO)(Cc2ccccc2)C1 (stereo not given) | -1 | 1 | i | -5 | x | x | x | x | x
COc1ccccc1NC(=O)CSc1nnc(-c2ccoc2C)n1C | 3 | 1 | i | 1 | x | x | x | x | x
COc1cc(C(=O)NCC(=O)NCCN2C(=O)S/C(=C\c3ccccc3Cl)C2=O)cc(OC)c1OC | -3 | -4 | i | -7 | x | x | x | x | x
O=C1CC(=O)N(Cc2ccco2)C(=S)N1 | -20 | 111* | i | 191* | 21 | 31* | 102* | 82* | +
COc1ccc(C(=O)C[n+]2ccc(N(C)C)cc2)cc1 | -4 | -4 | i | -4 | x | x | x | x | x | Myeloid diff CP1=i;GFP autofluor=0
COc1ccc(/C=C2\SC(=S)N(C(C(=O)O)c3ccccc3)C2=O)c(OC)c1 (stereo not given) | 28 | 27* | i | 41* | 40* | 53* | 18 | -24 | 21
O=C(COC(=O)C1CCN(/C=C/C(=O)C(F)(F)F)CC1)Nc1cccc(F)c1 | 1 | -3 | i | -1 | x | x | x | x | x
COC(=O)C[C@@H]1C=C[C@@H](NC(=O)c2ccccc2F)[C@@H](CO)O1 | 3 | x | i | x | x | x | x | x | x | Myeloid diff CP1=i;GFP autofluor=0
COc1cccc(/C=C2\Oc3ccc(O)cc3C2=O)c1O | 9 | 49* | i | 44* | 71* | 79* | -6 | -73 | -13
CC1(C)Cc2c(sc3nc4n(c(=N)c23)CCC4)CO1 | 10 | 0 | i | 14 | x | x | x | x | x | Myeloid diff CP1=i;GFP autofluor=0
O=C(COc1ccc(-n2cnnn2)cc1)Nc1ccc(F)c(F)c1 | 1 | x | i | -4 | x | x | x | x | x | Myeloid diff CP1=i;GFP autofluor=0
O=[N+]([O-])c1ccc(N/N=C/c2ccc[nH]2)cc1 | 34 | 64* | u | 67* | 65* | 76* | 51* | 30 | 34
